Compound activity from PubChem.
This is one part of a sample in which hits are shown more often than they occur.
Pf Dd2 inh – Plasmodium falciparum Dd2 growth inhibition. P. falciparum Dd2 growth, SYBR Green, 72 h. Potency, µM (series often up to 28.9 µM), for inactives: at the highest dose activity, negative = inhibition, hits mostly inhibitors. 120,000 compounds, 4.3% hits; active means well fitted inhibition curve with a large enough effect;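 further: plate controls were DMSO vehicle for no effect and reference drug for full effect; nearly all actives have a fitted effect of over 65% in size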
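Readout: SYBR Green fluorescence, 485 nm excitation, 535 nm emission, after ~16 h lysis at 37C. Before that, Dd2-infected red cells (2.5% hematocrit) grew 72 h with compound, 29 uM top final concentration.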
Active calls of the source: *; i = inactive; [ ] = remark or other dose. Potency means the concentration at half of the fitted maximal effect.

SMILES	Pf Dd2 inh
O=C1NCc2ccccc2CC12CCCN2Cc1ccc(O)cc1 (stereo not drawn)	-23%
CCN1CCN(c2ncc3c(n2)CCN(Cc2cccc(F)c2F)C3)CC1	32%[5.79 µM]
O=C(O)C1CCc2nnc(C3CCN(C(=O)c4ccc5c(c4)OCO5)CC3)n21 (stereo not drawn)	14%
O=C1NC2(CCCN(Cc3cccnc3)C2)Oc2ccccc21 (stereo not drawn)	-15%[44.1 µM]
CN(C)c1nc(NC2CC(c3cc(=O)[nH]c(C4CC4)n3)C2)ncc1F (stereo not drawn)	i
COc1ccccc1-c1nc(C(=O)NCc2cccs2)n2ccccc12	i
COc1ccccc1/C=C/CN1CCCC(CCC(=O)Nc2ccccc2F)C1 (stereo not drawn)	8.9µM*
Cc1ccc(CN2CCCC3(COc4ccccc4C(=O)N3)C2)cc1 (stereo not drawn)	13µM*
O=C(NCCc1cccs1)C1CCCN(c2cnn(Cc3ccccc3)c(=O)c2)C1 (stereo not drawn)	-28%
CCCNC(=O)C(NC(=O)c1cccc(OC)c1)C1CCN(C(=O)c2cccc(F)c2)CC1 (stereo not drawn)	i
O=C(NCc1ccc(F)cc1)c1cc(C2CC2)nc2onc(C3CCCN3)c12 (stereo not drawn)	-12%
CCNC(=O)N1C[C@@H]2OCC(=O)N(C(C)C)[C@@H]2C1	6%[44.1 µM]
CC(C)CCN1CC2(CCCN(S(=O)(=O)N3CCOCC3)C2)CCC1=O (stereo not drawn)	i
CCCCN(CCCC)C1=C(C(=O)c2ccccc2)N(CC)S(=O)(=O)c2ccccc21	-9%
CCOC(=O)C1CCCN(c2c(C(=O)c3ccc(OCC)cc3)cnc3ccccc23)C1 (stereo not drawn)	i
CC(=O)Nc1ccc(C2(C(=O)NCc3cccc(F)c3)CCC2)cc1	2%
CC1=Nc2cc(C(=O)N3CCCCC3)ccc2Sc2ccc(C)cc21	i
COc1ccc(-c2onc(C)c2C)cc1S(=O)(=O)NCc1ccc(Br)cc1	24%
Cc1noc(C2CC3(CCN(C(=O)COc4ccc(F)cc4)CC3)CN2C)n1 (stereo not drawn)	-6%
CC(C)CC(=O)NC1CCCc2c1[nH]c1c(Cl)cccc21 (stereo not drawn)	-22%
c1ccc(-c2nc(CC3CCCNC3)no2)nc1 (stereo not drawn)	-14%
CN(c1ccccc1)c1ccc2c(n1)CN(Cc1ccc(F)cc1)C(=O)CO2	i
Cc1cc2cc(-c3c(C)noc3C)nc(N3CCN(c4ccccn4)CC3)c2o1	-23%[44.1 µM]
CC(C)c1cc(C(=O)N2C[C@@H](C)[C@](O)(C3CC3)C2)nc2ncnn12	-4%
Cc1ccc(-c2noc(CCCC(=O)N3CCc4nc5cc(-c6ccccc6)[nH]n5c(=O)c4C3)n2)cc1	15%[5.79 µM]
SMILES	Pf Dd2 inh
Cc1ccc(-c2nccn3cc(C(=O)N4CCN(c5ccccn5)CC4)nc23)cc1	-25%
Cc1nnc(-c2cc(-c3ccncc3)ccn2)n1CCN1CCOCC1	-22%[44.1 µM]
CN1CCCCCC(O)c2cc(C(=O)NCCc3c[nH]c4ccccc34)ccc21 (stereo not drawn)	13µM*
O=C(CSc1c2c(nc3cc(Cl)ccc13)CCCC2)N1CCN(c2ccccc2)CC1	11µM*
CC[C@@]1(C(=O)O)C[C@H](C(=O)NCc2cccnc2)[C@H](c2ccc(F)cc2)N1C	-17%
O=C(OCc1ccccc1)N1CCOCC12CCN(Cc1ccc3[nH]ccc3c1)CC2	7.1µM*
CCS(=O)(=O)Nc1ccc(C2(C(=O)Nc3cccc(F)c3C)CCCCC2)cc1	11µM*
Cc1nc2c(NC(=O)Nc3cccc(C(F)(F)F)c3)cccn2n1	i
C=CCN(C)C(=O)C[C@@H]1c2nc(NC(=O)c3cccc(F)c3)sc2C[C@@H]2[C@](C)(CO)[C@H](O)CC[C@]21C	-2%
Cc1ccc(Nc2nc3c(S(=O)(=O)c4ccccc4)nnn3c3ccsc23)c(C)c1	18%
COc1ccc(NC(=O)CCc2ccc3c(c2)CN(C(=O)NC(C)C)CCO3)cn1	-21%
Clc1ccc(-c2nnc3n2CCN(CC2CCCCC2)C3)cc1	-26%
Cc1ccc(NC(=O)c2cc3c(N4CCCC4)nc(C)cn3n2)cc1	-4%
Cc1ccc(S(=O)(=O)c2cn(Cc3ccccc3)c3cc(N4CCCCC4)c(F)cc3c2=O)cc1	-23%
COc1cc(-c2onc(C)c2C(=O)NCCSC)cc(OC)c1OC	i
COc1ccc(-c2nc(C)nc3c2CN(Cc2ccc(NC(C)=O)cc2)CC3)cc1	i
COCCn1nc2n(c1=O)CCN(Cc1ccc3[nH]ccc3c1)CC2	72%
COc1ccc(N2CCC(NC(=O)c3cccc(N(C)C)c3)C2=O)cc1 (stereo not drawn)	-2%
Cc1ccc(N(CC(=O)Nc2ccc(OC(F)(F)F)cc2)S(=O)(=O)c2c(C)noc2C)cc1	-16%
COCC(=O)N1CCc2nc(-c3ccccc3)nc(-c3ccc(OC)cc3)c2C1	-8%
CCOc1ccccc1NC(=O)Cn1c(=O)ccc2cc(S(=O)(=O)N3CCC(C)CC3)ccc21	13µM*
Cc1cc2c(n1-c1ccc(C(=O)NCc3ccc(OC(C)C)cc3)cc1)CCCC2	-13%
COc1cccc([S+](=O)([O-])N2CCC3(CC2)CC(=O)c2ccccc2O3)c1	i
